# Compounds with a hit are over-represented: about 6% of the library has one in this group of screens.
# D1 antagonist – blocks dopamine activation of the human D1 receptor; P21728; HEK293 TREx D1 cells, calcium flux, dopamine EC80; stronger effect = lower value; activity change, negative = inhibition, % at 10 µM; 360,000 compounds, 3.2% hits; AID 504652; in the data active = activity change below about -30%; also: % is scaled to controls: 0 for no effect and ±100 for the full control effect
#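 Tetracycline-induced HEK293 T-REx cells with force-coupled D1 receptor were loaded with a no-wash calcium dye. Compound was added after a 10 s baseline and read kinetically for 180 s; EC80 dopamine was then added and calcium flux followed another 180 s.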
# D1 PAM – enhances dopamine response at the human D1 receptor | HEK293 TREx D1 cells, calcium flux, dopamine EC20 potentiation | P21728 | 360,000 compounds, 0.036% hits | potentiation, % at 10 µM; in the data active = potentiation above about 30%; also: 0% is about no effect
# D3 ag – agonists of human D3 dopamine receptor | P35462 | D3R DiscoveRx beta-arrestin cells, luminescence, 90 min | max activation, % | 410,000 compounds, 0.58% hits; in the data active = max activation above about 30%; also: 0% is about no effect
# Target sequence (P35462 whole entry, looked up): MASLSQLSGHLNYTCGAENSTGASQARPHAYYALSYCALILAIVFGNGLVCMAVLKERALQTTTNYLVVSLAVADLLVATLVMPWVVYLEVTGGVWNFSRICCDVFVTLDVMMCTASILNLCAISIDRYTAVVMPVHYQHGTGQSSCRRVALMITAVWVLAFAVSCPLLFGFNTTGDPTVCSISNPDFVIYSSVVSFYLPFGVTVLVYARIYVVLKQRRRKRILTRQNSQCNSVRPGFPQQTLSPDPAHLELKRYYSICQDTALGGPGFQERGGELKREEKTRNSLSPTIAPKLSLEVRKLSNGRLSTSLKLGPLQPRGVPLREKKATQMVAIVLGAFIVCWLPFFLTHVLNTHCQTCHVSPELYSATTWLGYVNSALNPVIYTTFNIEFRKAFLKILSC
#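 Agonist mode: compounds and dopamine controls were applied to plated cells for 90 min at 37 degrees C after an overnight attachment at 1500 cells/well. Luminescent read-out followed 30 - 60 minutes at room temperature with DiscoveRx detection reagent.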
# D1 agonist – human D1 receptor agonism. AID 504660. activation, % at 2 µM. P21728. 360,000 compounds, 1% hits. HEK293 T-REx D1 cells, calcium flux, agonist mode; in the data active = activation above about 30%; also: 0% is about no effect
#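 Agonism was scored from calcium flux recorded over 180 s (1 read/s) after pintool compound addition, following a 10-cycle baseline. Cells were inducible force-coupled HEK293 TREx D1, plated overnight at 30 C and loaded with no-wash calcium dye.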
# D3 antag – D3 dopamine receptor (human) antagonism; P35462; D3R cells, DiscoveRx beta-arrestin luminescence, antagonist mode; stronger effect = lower value; max response, negative = inhibition, %; 360,000 compounds, 2.5% hits; AID 652054; in the data active = max response below about -50%; inconclusive = no clear call, values can overlap the other calls; also: % is scaled to controls: 0 for no effect and ±100 for the full control effect
#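 Cells expressing the human receptor were seeded at 1500 cells/well, incubated overnight at 37 degrees C in 5% CO2, then exposed to library compounds with dopamine controls for 90 minutes at 37 degrees C before luminescent detection.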
# The depositor's hits bear a star; u = inconclusive; x = not tested or not shown.
SMILES,D1 antagonist,D1 PAM,D3 ag,D1 agonist,D3 antag
Cc1ccc(Cn2c(CNS(=O)(=O)c3ccc(C(C)(C)C)cc3)nc3cccnc32)cc1,5,-3,-14,2,x
CCc1cc2c(cc3c(=O)n(CC(=O)N4CCCCC4)ncn32)s1,-8,-3,0,2,x
COc1cc(NC(=O)CC2C(=O)N(c3cccc(C)c3)C(=O)N2Cc2ccc(F)cc2)cc(OC)c1 (centres undefined),18,-1,0,3,x
CCN(CC)c1ccc(CNS(=O)(=O)c2cc3c(cc2C)NC(=O)CO3)cc1,-2,4,0,1,x
O=C(Nc1ccc(-c2nc3ccccc3s2)c(O)c1)c1ccc(Br)cc1,-33*,2,2,0,x
Cc1ccc(OCC(=O)Nc2ccccc2C(=O)OCc2cc(=O)n3ccsc3n2)cc1C,4,2,-7,0,x
O=C(Cn1cncn1)N/N=C/c1cc([N+](=O)[O-])ccc1O,-1,-3,-12,5,u
COc1cc(C(C)=O)ccc1OCC(O)CN1CCN(c2ccc(C)c(C)c2)CC1 (centres undefined),-24,-30,-8,2,-52*
CCC(C)NCCOc1ccc(C)cc1[N+](=O)[O-] (centres undefined),2,-5,-17,2,-60*
Cc1ccc(Oc2nnc(-c3cccs3)c3ccccc23)cc1C,-32*,-6,-1,1,u
COCCCNC(=O)CS(=O)Cc1nc(-c2ccccc2C)oc1C (centres undefined),-48*,-3,-5,2,15
CCCCOC(=O)c1ccc(NC2=NS(=O)(=O)c3ccccc32)cc1,-43*,-3,-1,1,x
COc1ccc(CNCCS(=O)(=O)NC2CCCCC2)cc1,x,x,-44,x,-53*
O=C(COC(=O)c1cc(S(=O)(=O)NCc2ccccc2)ccc1O)NCc1ccccc1,-3,6,5,2,16
COc1ccccc1CNC(=O)CN(c1cccc([N+](=O)[O-])c1)S(C)(=O)=O,-35*,-4,3,0,-6
O=C(c1cc2cc(F)ccc2[nH]1)N1CCCC(Nc2ccc(F)cc2)C1 (centres undefined),-35*,-8,2,6,-4
COC(=O)c1cc(O)cc(OC)c1C(=O)c1c(O)cc(C)cc1O,4,-7,30*,3,1
Cc1cccc(N=Nc2ccc(O)c3ncccc23)c1,28,11,-2,29,-101*
COc1cc(/C=C(\C#N)c2ccccn2)cc(OC)c1O,2,-1,-3,38*,-13
N#Cc1ccc(-c2csc(NC(=O)/C=C/c3cccs3)n2)cc1,-44*,-5,9,1,52
COc1cccc(N2CCN(C(=O)c3cccnc3)CC2)c1,-39*,6,2,3,-8
CCC(=O)Nc1ccccc1-c1nc2ccccc2n(C(C)C(=O)Nc2ccc(OC)cc2)c1=O (centres undefined),-31*,-4,-4,6,x
COc1ccc([C@H]2CC(=O)C=C(c3cccc(C(C)C)c3)C2)cc1,-25,-4,-56,10,-61*
O=C(O)c1cccc(Nc2cc(Cl)c3nonc3c2[N+](=O)[O-])c1,-4,-6,-10,3,u
COc1ccccc1NC(=O)c1cc2c(=O)n(Cc3cccs3)ccc2nc1C,-40*,-4,-6,0,x
SMILES,D1 antagonist,D1 PAM,D3 ag,D1 agonist,D3 antag
COc1ccc(C2=C(C)C(=NCCCN3CCN(c4cc(C)ccc4C)CC3)NS2(=O)=O)cc1,-2,0,-41,-1,x
CCc1ccccc1NC(=O)Cn1nnc(C(=O)NCc2ccco2)c1N,16,0,3,-1,x
CCN(C(=O)CSc1nc2ccccc2n1CC(=O)Nc1cccc(C#N)c1)c1ccccc1,-1,-1,-24,1,x
Cc1cccc(N2CCN(CC(O)COc3ccccc3Cl)CC2)c1 (centres undefined),-33*,-9,4,15,-75*
Cc1ccc(NC(=O)CN2C(=O)COc3ccc(S(=O)(=O)N4CCCCC4)cc32)cc1N(C)C,-6,-4,3,2,x
O=C(Nc1ccccc1C(=O)O)c1cccc(C(=O)Nc2ccccc2C(=O)O)c1,-1,1,30*,1,102
CCCN1CCC(NC(=O)c2cccc(Oc3ccccc3)c2)CC1,-14,-5,-7,2,-23
Cn1c(SCC(=O)NCCNC(=O)CSc2nnc(C(F)(F)F)n2C)nnc1C(F)(F)F,-32*,-1,3,-1,-2
FCCCOc1ccc(/C=N/OCc2c(Cl)cccc2Cl)cc1,-24,-10,-3,11,-65*
CCc1nc2c(OCC=C(C)C)cccn2c1N(C)C(=O)c1ccccc1F,x,x,6,x,14
CN(CCO)c1cc(Sc2nc3ccccc3s2)c2nonc2c1[N+](=O)[O-],-8,-4,-37,1,-84*
CN(C)CCCNC(=S)Nc1ccc(Oc2ccccc2)cc1,-22,-9,-8,12,-6
Clc1ccc(Cl)c(OCCN2CCOCC2)c1,-17,-8,8,3,-52*
S=C(Nc1ccccc1Cl)N1CCN(c2ccccn2)CC1,-32*,-6,10,2,13
CN(C)C(CNC(=O)c1cccc(S(=O)(=O)N2CCN(c3ccccc3)CC2)c1)c1ccccc1 (centres undefined),x,x,-25,x,-71*
C#CCOCCOCCOCCNc1nc(N2CCN(C(=O)CCCCCCCCCCNC(=O)[C@H](CCCCN)n3cc(C)nn3)CC2)nc(N2CCN(C(=O)CCCCCCCCCCNC(=O)[C@H](CCCCN)n3cc(CCCC(=O)O)nn3)CC2)n1,14,-3,6,30*,26
COc1ccc([N+](=O)[O-])cc1Nc1c2ccccc2nc2ccccc12,-41*,-10,-4,1,-26
CCc1ccc2n(-c3ccc(OC)cc3)c([S-])c(C(=O)Nc3cc(C)cc(C)c3)[n+]2c1,13,-1,0,2,4
O=C(CCSCCc1ccccn1)Nc1ccccn1,6,-12,-2,4,7
CCCCN(C)CCCNC(=O)c1ccc2nc(N3CCCCC3)sc2c1,12,-2,-17,0,x
COc1ccc(C(C[N+](=O)[O-])c2c(C)[nH]n(-c3ccccc3)c2=O)cc1 (centres undefined),4,-2,2,1,-17
Cc1ccc(CN(Cc2ccco2)C(=O)COc2ccc(Cl)cc2)o1,-7,-2,7,3,x

# Assay outcomes from PubChem.
